CRFBP-R2 agonist – agonists of human CRF-binding protein/CRF-R2 receptor complex; 350,000 compounds, 0.46% hits; activation, % at 13.2 µM; AID 588473; HEK293 CRF-R2/CRF-BP, calcium dye fluorescence (FLIPR); percent of saturating CRF peptide response;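 active = activation of at least 50%, plus an integration ratio under a set limit after plate pattern correction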;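 note: plate controls were neutral control wells without compound for no effect and CRF at EC100 for full effect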
Cardiac RTF inh – cardiac RTF calcium desensitization; IANBD-labeled cardiac RTF, Ca2+ fluorescence; AID 493244; P19429+P45379; inhibition, % at 7.15 µM; 340,000 compounds, 0.12% hits;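 active = inhibition above the mean inhibition of all tested compounds plus 3 SD, cut at about 17% in these data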;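 note: assay run at fixed EC70 calcium of 1.6 mM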
IDE cell activ – boosts human insulin-degrading enzyme activity in HEK cells. activation, % at 5.96 µM. P14735. 340,000 compounds, 0.073% hits. FAbeta-B cleavage, fluorescence polarization; 0% vehicle, 100% cell-free pure enzyme wells;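 active = activation above the mean of all tested compounds plus 3 SD, set per screening campaign, cut at about 17% in these data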
cardiac RTF act – increases calcium sensitivity of human cardiac regulated thin filaments | activation, % at 7.2 µM | 340,000 compounds, 0.24% hits | IANBD-labeled TnC RTF fluorescence at EC20 calcium; 0% EC20 calcium, 100% full calcium | AID 493008;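 active = activation above the mean over all tested compounds plus 3 SD, cut at about 30% in these data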;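 note: rise in fluorescence read as greater calcium sensitivity of cardiac thin filaments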
IDE inh – cellular human IDE inhibition; 320,000 compounds, 0.41% hits; HEK cells, FAbetaB cleavage, fluorescence polarization; P14735; inhibition, % at 5.59 µM;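 active = percent inhibition above the average of all tested compounds plus 3 SD, set per screening campaign, cut at about 16% in these data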;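 note: IDE supplied by intact live HEK cells; FP after avidin binding of uncleaved biotin substrate so inhibition keeps polarization high; 0% = DMSO wells and 100% = 60 µM reference IDE inhibitor Ii1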
CRFBP-R2 block – blocks CRF-induced signaling of the CRF-BP/CRF-R2 complex. AID 588475. inhibition, % at 11.8 µM. 350,000 compounds, 0.59% hits. HEK293 CRF-R2/CRF-BP, CRF-induced calcium fluorescence;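 active = inhibition of the ligand-induced calcium signal above about 50% at the single tested concentration, limit read from the data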
* marks the source's active call; other numbers are inactive results; nt = no result shown. Only some compounds are listed: those with a hit (about 1.5% of all), similar ones and a draw of the others.

SMILES | CRFBP-R2 agonist | Cardiac RTF inh | IDE cell activ | cardiac RTF act | IDE inh | CRFBP-R2 block
O=C(NNC(=S)NC(=O)c1ccc(Br)cc1)c1cccc([N+](=O)[O-])c1 | 35 | -9 | 1 | -2 | -1 | 30
CC(=O)Nc1ccc(OCC(O)CN2C(C)(C)CC(O)CC2(C)C)cc1 (centres undefined) | -2 | -4 | 3 | 5 | -2 | 53*
CCCN1C=CC(=C/C=C(\C#N)C(=O)OCC)C=C1 | nt | nt | nt | nt | 101* | nt
COCC1CCN(Cc2nc(-c3ccc4c(c3)OCO4)no2)C1 (centres undefined) | 203* | -12 | -5 | 6 | -5 | -163
O=C(Cc1cccc2ccccc12)NCC(=O)Nc1ccccc1F | -1 | -1 | 5 | 2 | -4 | -9
COc1ccc(/C=C2\Oc3cc(OC(=O)N4CCOCC4)ccc3C2=O)c(OC)c1 | 26 | -51 | -16 | 37* | 2 | -8
CCOc1ccc(/C=C/C(=O)c2c(O)c3ccccc3oc2=O)cc1 | 2 | -13 | 5 | -1 | -5 | 20
O=C(NCCc1nnc2ccc(NCCCN3CCOCC3)nn12)c1ccccc1F | 0 | -7 | 3 | 3 | 2 | -4
C=CCOc1c(CNc2cccc(C(=O)O)c2)cccc1OCC | -1 | -5 | 3 | 1 | -1 | 64*
O=C(Nc1ccc(-c2nc3ccccc3o2)cc1)c1ccc2c(c1)OCO2 | 0 | -6 | 18* | 2 | -4 | -31
CC(=O)Nc1ccccc1OCC(=O)c1cc(C)n(Cc2cccs2)c1C | 161* | -7 | 0 | 14 | 1 | -89
Cn1c(=O)c2sccc2n(Cc2ccccc2)c1=O | -4 | 3 | 4 | -5 | 3 | 3
Cc1ccc2nc3n(c(=O)c2c1)-c1ncccc1C(=O)NC3Cc1ccccc1 (centres undefined) | -1 | nt | nt | nt | nt | -16
NC(=O)COC(=O)c1cccc(S(=O)(=O)N2CCCCC2)c1 | 5 | -5 | 6 | -6 | -1 | 86*
Cc1ccc(S(=O)(=O)Nc2ccccc2-c2ccccc2NS(=O)(=O)c2ccc(C)cc2)cc1 | -1 | -1 | 0 | -3 | 4 | 19
CCOC(=O)c1ccc(CNC(=O)C2CCC(=O)N(CCc3ccccc3)C2)o1 (centres undefined) | -1 | -3 | -2 | 0 | 10 | -1
COc1cc2c(cc1[N+](=O)[O-])-c1ccc([N+](=O)[O-])cc1C2=NO | 1 | nt | nt | nt | nt | -27
O=C(/C=C/c1ccccc1)CCN1CCCCC1 | 6 | -3 | -2 | -2 | nt | -49
COC(C(=O)Nc1ccc(F)cc1)c1ccccc1 (centres undefined) | 0 | -1 | 5 | -11 | 6 | 91*
Oc1c(N=Nc2ccccn2)ccc2ccccc12 | 99* | -2 | -9 | -1 | 3 | -91
Cc1cc(C)n(-c2ccc(C(=O)OCC(=O)Nc3ccccc3F)cc2)n1 | 1 | 4 | 1 | 0 | 0 | -3
COc1ccc(CN2CCN(C(=O)c3cccs3)CC2)c(OC)c1OC | -2 | 6 | -1 | -5 | 0 | 58*
COc1ccc(CNC(=O)CN2CCN(c3ccc(F)cc3)CC2)cc1 | -2 | -5 | 3 | -2 | -1 | 58*
COc1ccc(S(=O)(=O)N2CCOC2CNC(=O)C(=O)NCCc2ccccc2)cc1C (centres undefined) | -1 | 0 | 3 | -1 | -1 | 140*
CN(C(=O)c1cccc(NC(=O)Cc2ccc(NC(=O)C3CCN(S(=O)(=O)c4cccc([N+](=O)[O-])c4)CC3)cc2)c1)C1CCCCC1 | 2 | 3 | 5 | 0 | nt | -14
SMILES | CRFBP-R2 agonist | Cardiac RTF inh | IDE cell activ | cardiac RTF act | IDE inh | CRFBP-R2 block
CCN1/C(=C/c2ccc3cc(C)ccc3[n+]2CC)Sc2ccc3sccc3c21 | 43 | -88 | -40 | 36* | 7 | -34
COc1ccc(CN2CCN(C(=O)c3c(-c4ccccc4)noc3C)CC2)cc1F | -2 | 9 | 4 | 3 | -3 | -3
O=C(NCc1cccc(F)c1)c1cccc2c1C(=O)c1ccc(N3CCC(Cc4ccccc4)CC3)cc1S2(=O)=O | 75* | -221 | -2 | 178* | 4 | -45
CC(=O)NN1C(=O)/C(=C\c2ccc(C)cc2)SC1=S | 0 | 2 | -4 | -3 | -1 | -14
CCN(CC)S(=O)(=O)c1ccc(N2CCCCC2)c(NC(=O)/C(C#N)=C/c2ccc(OC)cc2)c1 | 2 | 1 | 3 | 2 | 4 | 14
Cn1c(O)c(/C=C2\C=Nc3ccccc32)sc1=Nc1ccc(C(=O)O)cc1 | -2 | -1 | 3 | 0 | -2 | 1
COc1cc(CCc2ccccc2)c(C(=O)O)c(O)c1CC=C(C)C | 1 | -5 | 5 | -2 | nt | 61*
COc1ccc(-c2cc(C(F)(F)F)c3c(N)c(C(=O)NCCSC)sc3n2)cc1 | 66* | -77 | 0 | 63* | -1 | -67
Cc1ccc(N=Nc2c(N)[nH]n3c(=O)cc(-c4ccccc4)nc23)cc1 | 0 | 2 | 2 | -6 | -4 | 59*
Nc1nc2n(n1)C(c1cccc(Br)c1)CC(c1ccc(F)cc1)N2 (centres undefined) | 54* | -3 | -5 | 6 | 1 | -63
CCCOc1ncnc2c1[nH]c1ccc(C)cc12 | -6 | nt | nt | nt | 37* | -15
Cc1ccc(-n2[nH]c(C)c(/C=N/Nc3ccc([N+](=O)[O-])cc3[N+](=O)[O-])c2=O)cc1C | 31 | -1 | 5 | -6 | -6 | 85*
O=C(Nc1ccc(OCC(F)(F)C(F)F)c(C(F)(F)F)c1)c1ccccc1O | 60* | -7 | 0 | -2 | -2 | 10
CC(C)[C@H](NC(=O)c1ccc(Br)cc1)C(=O)NC1CCCCC1 | 1 | -4 | 8 | -1 | -3 | 1
O=c1c(Sc2ccccc2)c(C(F)(F)F)[nH]n1-c1ccccc1 | 4 | -3 | 7 | 0 | 1 | 81*
COc1ccc(NC(=O)CC(C)c2ccccc2)cc1S(=O)(=O)N1CCOCC1 (centres undefined) | -1 | -7 | 7 | 6 | -1 | 5
Cc1ccc(NC2CCCN(C(=O)CCn3nccc3C)C2)cc1C (centres undefined) | -3 | -17 | 1 | -1 | 8 | 49
Cc1ccc2nc(Nc3ccc(Cl)cc3)c3nncn3c2c1 | 4 | 1 | -1 | -6 | 7 | -23
Cc1c(Cl)ccc2c1NC(=O)C21NC(CCC(N)=O)[C@H]2C(=O)N(c3ccc(Cl)cc3)C(=O)[C@H]21 (some centres undefined) | -2 | -21 | 4 | 1 | -1 | 50*
Cc1ocnc1C(=O)Nc1ccc(Cl)cc1 | 0 | -13 | 2 | 1 | 3 | -6
CC(OC(=O)Cn1[nH]c(=O)c2ccccc2c1=O)C(=O)Nc1ccc(Cl)cn1 (centres undefined) | -1 | -1 | 0 | 6 | 3 | 7
N#C/C(C(N)=O)=C1/CCCN1Cc1ccccc1 | -1 | nt | nt | nt | 7 | -4

Screens as filed in PubChem BioAssay.
